Screening results as filed in PubChem.
Hits are enriched below; roughly 2.2% of the tested compounds scored in any of these assays.
CHT inh: inhibitors of human choline transporter CHT; actives 0.86% (n = 310,000); Q9GZV3; CHT-expressing cells, membrane potential dye, choline response; stronger effect = lower value; AID 488975; B-score at 10 µM;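 active = B-score over 3 SD under the library average, and starting fluorescence ratio not unusually high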;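 note: choline stimulus applied at its EC90 after an EC20 pre-addition; B-score computed on integrated fluorescence ratio after choline addition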
Platelet DG rel: modulates dense granule release in human platelets; human platelet-rich plasma, SFLLRN dense granule ATP release, luminescence; inhibition, %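 (compounds screened at 7.5 µM in platelet-rich plasma)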; actives 0.22% (n = 300,000); AID 1663;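 active = mean replicate score, as percent of positive control, at or above 50; inconclusive = mean below 50 but at least one replicate at or above 50; inactive = mean and every replicate below 50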
VLA-4 inh: inhibition in a human VLA-4 binding assay. P13612. VLA-4 expressing cells, ligand binding flow cytometry. inhibition, % (about 7 µM as worked out from the volumes in the protocol). actives 0.2% (n = 330,000); in the data active = inhibition above about 50%
CHT PAM: human CHT allosteric activation. B-score at 10 µM. AID 488977. actives 0.49% (n = 310,000). CHT-expressing cells, membrane potential dye, choline EC20; stronger effect = higher value; LV-AA mutant CHT in HEK293 cells;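 active = initial fluorescence not abnormally high and integrated response B-score, plate-corrected, over 3 SD above library mean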
HIF activator: HIF pathway transcriptional activation. U2OS HRE-luciferase reporter, luminescence; normalized: DMSO 0%, desferrioxamine 100%. activation, % at 7.5 µM (by protocol). actives 0.32% (n = 300,000). AID 1910;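 active = mean activation of at least 10% of the iron chelator positive control signal, with at least half of replicates also reaching 10%; inconclusive = mean and replicate majority disagree about reaching 10%; inactive = mean and most replicates under 10%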
AI-2 QS modul: modulators of Vibrio harveyi AI-2 quorum sensing system. actives 0.4% (n = 300,000). activity change, % at 7.5 µM. Vibrio harveyi JMH597 AI-2 luminescence/OD600 ratio, 9 h; stronger effect = lower value; strain lacks LuxN and CqsS sensors; 0 = neutral-control median; in the data active = activity change below about -75%, passing the limit was not always enough; inconclusive = no clear call, values can overlap the other calls;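 note: luminescence divided by OD600 gain over 9 h not by final OD600 alone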
CHT inh conf: human CHT inhibition, confirmatory screen | shares compounds with CHT inh | CHT-expressing cells, choline membrane potential dye; LV-to-AA substituted CHT, HEK293 cells | CHT activity remaining % of control (stronger effect = lower value), % at 10 µM | actives 70% (n = 2,400) | AID 493221;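 active = choline transporter activity left, mean of duplicates at 10 µM, below buffer-only control mean minus 3 SD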;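 note: depolarization triggered by choline at its EC90 following an EC20 pre-addition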
HEK293 MPD ctr: activity in parental HEK293 cells lacking CHT; shares compounds with CHT inh; membrane potential dye, choline response; active = decrease or increase beyond buffer ±3SD; membrane potential ratio readout (active if shifted either direction beyond buffer ±3SD; no single direction) at 10 µM; actives 4% (n = 2,400); AID 493222;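 note: parental cells lack the transporter so any hit is non-specific; ratio is peak minus trough fluorescence over baseline after EC90 choline challenge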
Each line names hits and unclear results; the compound was inactive in the other large screens (follow-up assays come after a bar, where shown).

CCN(CC)C(=O)Cn1c(=O)n(CCCC(=O)NCc2ccccc2)c(=O)c2sccc21	none
Cc1ccc(F)cc1NC(=O)c1ccc(NS(=O)(=O)c2ccc(Br)s2)cc1	CHT inh -7.11 | CHT inh conf 49.7% | HEK293 MPD ctr inactive
O=C(Cn1nc(C(F)(F)F)c2c1CCCC2)NC1CCCC1	CHT inh -5.8 | CHT inh conf 52% | HEK293 MPD ctr inactive
Cc1cc(NCCN2CCOCC2)n2c(nc3ccccc32)c1C#N	none
Cc1ccccc1NC(=O)CON=C(N)c1ccccc1	none (no result: CHT inh, Platelet DG rel, CHT PAM, HIF activator, AI-2 QS modul)
COc1ccc(-c2csc(Nc3ncccc3C)n2)cc1OC	none
Cc1ccc2ncnc(Nc3ccccc3)c2c1	none
C/C(=N\NC(=O)c1ccccc1O)C1C(=O)c2ccccc2C1=O	CHT inh -5.03 | CHT inh conf 31.4% | HEK293 MPD ctr inactive
CC(=O)Nc1cc(NC(C)=O)cc(C(=O)OC(C)C(=O)Nc2ccc(S(=O)(=O)N3CCCC3)cc2)c1 (stereo not drawn)	CHT inh -4.95 | CHT inh conf 44.8% | HEK293 MPD ctr inactive
O=C1NC(=S)S/C1=C\c1coc2ccccc2c1=O	CHT inh -8.4 | CHT inh conf 55% | HEK293 MPD ctr inactive
Cc1ccc(S(=O)(=O)N2CCN(C(=O)CNC(=O)c3ccc(Cl)cc3)CC2)cc1	none (no result: CHT inh, Platelet DG rel, CHT PAM, HIF activator, AI-2 QS modul)
COCC(=O)N(C)C[C@H]1N[C@@](C)(C(=O)OC)[C@H]2C(=O)N(Cc3ccccc3)C(=O)[C@@H]12	none (no result: CHT inh, Platelet DG rel, CHT PAM, HIF activator, AI-2 QS modul)
COc1ccc(-c2sc(Nc3ccc(F)c(F)c3F)nc2CCC(=O)NN)cc1	CHT inh -5.16 | CHT inh conf inactive | HEK293 MPD ctr inactive
O=C(NNS(=O)(=O)c1ccccc1[N+](=O)[O-])c1cc2ccccc2cc1O	CHT inh -7.26 | CHT inh conf 62.3% | HEK293 MPD ctr inactive
COc1cccc(/C=N/NC(=S)Nc2cccc(S(=O)(=O)N(C)C)c2)c1	none
Cc1cc(C)cc(CC(Cc2nc3ccccc3[nH]2)c2nc3ccccc3[nH]2)c1 (stereo not drawn)	CHT inh -8.7 | CHT inh conf 54% | HEK293 MPD ctr inactive
Cc1occc1C(=O)N/N=C/c1sc(N2CCOCC2)nc1-c1ccccc1	CHT inh -9.14 | CHT inh conf inactive | HEK293 MPD ctr inactive
Cc1ccc(C)c(NC(=O)CCC(=O)NNC(=S)Nc2ccccc2)c1	none
COc1ccccc1NC(=O)C1CCCN(c2ncnc3c2nc2n3CCCCC2)C1 (stereo not drawn)	CHT inh -6.8 | CHT inh conf 5.7% | HEK293 MPD ctr inactive
O=C(Nc1ccccc1Cl)C1CCCN(c2ncnc3c2nc2n3CCCCC2)C1 (stereo not drawn)	CHT inh -5.2 | CHT inh conf 26% | HEK293 MPD ctr inactive
Cc1ccc(C(=O)c2c3ccc([N+](=O)[O-])cc3[n+]([O-])n2CCC(N)=O)cc1	none
Cc1ccc(CS(=O)Cc2ccc(C(=O)NC3CCCC(C)C3C)o2)cc1 (stereo not drawn)	CHT inh -9.7 | CHT inh conf 20% | HEK293 MPD ctr inactive
S=c1[nH]nc(-c2ccc3ccccc3n2)o1	none
O=C(NC1CC1)C1=C[C@H](c2ccc(Br)cc2)C[C@H](OCc2ccc(CO)cc2)O1	CHT inh -6.4 | CHT inh conf 52% | HEK293 MPD ctr inactive
Cc1ccc(C)c(NCC(=O)NNC(=S)Nc2ccccc2)c1	CHT inh -6.2 | CHT inh conf 67% | HEK293 MPD ctr inactive
O=C(CNC(=O)c1cccs1)OCC(=O)c1ccc([N+](=O)[O-])cc1	CHT inh -5.12 | CHT inh conf inactive | HEK293 MPD ctr inactive
COc1ccc(-c2ccc3oc(-c4ccsc4)cc(=O)c3c2)cn1	none (no result: CHT inh, Platelet DG rel, CHT PAM, HIF activator, AI-2 QS modul)
Cc1ccc(S(=O)(=O)/N=C2/NC(=O)/C(=C\c3ccccc3)S2)cc1	none (no result: CHT inh, Platelet DG rel, CHT PAM, HIF activator, AI-2 QS modul)
N#Cc1nc(-c2ccc(Cl)cc2)oc1NCc1ccco1	none
O=C(C1CCCN(c2ncnc3c2nc2n3CCCCC2)C1)N1CCN(c2ccccc2F)CC1 (stereo not drawn)	CHT inh -8.9 | CHT inh conf -10.6% | HEK293 MPD ctr inactive
COc1ccc2cc(C#N)c(SCC(=O)N3CCCC3)nc2c1	none
COC(=O)Nc1ccc(S(=O)(=O)NNC(=O)c2c(O)c3ccccc3n(C)c2=O)cc1	CHT inh -5.77 | CHT inh conf 43.3% | HEK293 MPD ctr inactive
O=C(c1ccc2[nH]c(=O)c(=O)[nH]c2c1)N1CCN(Cc2ccccc2)CC1	none
Cc1occc1C(=O)NNS(=O)(=O)c1ccc([N+](=O)[O-])cc1	CHT inh -5.1 | CHT inh conf 46% | HEK293 MPD ctr inactive
CCCCn1c(NCc2ccc3c(c2)OCO3)nc2ccccc21	CHT inh -7.3 | CHT inh conf 52% | HEK293 MPD ctr 3
COC(=O)CN1C(C)=Nc2ccc(C)cc2C1c1ccccc1 (stereo not drawn)	none
O=C(c1cc(COc2ccc3c(c2)CCCC3)on1)N1CCCC1	none
CCN(CC(=O)NCc1cccs1)S(=O)(=O)c1ccc(F)cc1	none
CCN(CC)CCNC(=O)c1cn(CC)c2ccc(S(=O)(=O)N3CCc4ccccc4C3)cc2c1=O	CHT inh -8.1 | CHT inh conf 28% | HEK293 MPD ctr inactive
CCC(C)(C)c1nnc(NC(=O)CCC2CCCCC2)s1	none
Cc1cc(=O)c(C(=O)Nc2cccc(C(=O)NC3CC3)c2)nn1-c1ccccc1Cl	none (no result: CHT inh, Platelet DG rel, CHT PAM, HIF activator, AI-2 QS modul)
CC[n+]1c(/C=C/c2ccc(OC)c(OC)c2)ccc2ccccc21	none
CCOC(=O)c1c(C)[nH]c(C(=O)COC(=O)c2cccnc2Cl)c1C	none (no result: CHT inh, Platelet DG rel, CHT PAM, HIF activator, AI-2 QS modul)
CN(C(=O)c1ccc(NC(=O)Cc2ccc([N+](=O)[O-])cc2)cc1)C1CC1	none (no result: CHT inh, Platelet DG rel, CHT PAM, HIF activator, AI-2 QS modul)
CC(=O)NC(CC(=O)NNC(=O)c1cccs1)c1ccccc1 (stereo not drawn)	none (no result: Platelet DG rel)
Cn1cc(S(=O)(=O)N2CCOCC2)cc1C(=O)O	none (no result: CHT inh, Platelet DG rel, CHT PAM, HIF activator, AI-2 QS modul)
O=C(CCc1nnc(Cc2ccc(-c3ccccc3)cc2)o1)N1CCCC1	CHT inh -5.4 | CHT inh conf 46% | HEK293 MPD ctr inactive
